Measured values as given in PubChem BioAssay AID602292 (National Center for Advancing Translational Sciences (NCATS), 2012).
The campaign covered roughly 1,300 compounds. About 380 (29%) were called active. Roughly 37% stayed inconclusive and do not appear here. The call rests on the fitted dose curve; in most records, active means well fitted inhibition curve with a large enough effect; inconclusive means small, poorly fitted or top-dose-only effect; inactive means flat fitted curve, though single readings scatter. This is one part of the list. Where a call stands in place of a potency, no number is given.

target: Thyrotropin receptor (Homo sapiens) (UniProt P16473); experiment: qHTS for antagonists of the Thyroid Stimulation Hormone Receptor: Hit Validation in Primary Screen; details: TSHR-expressing cells, cAMP antagonist mode; series mostly up to 58 µM; further: nearly all actives have a fitted effect of over 80% in size
Sequence (P16473 whole entry, looked up): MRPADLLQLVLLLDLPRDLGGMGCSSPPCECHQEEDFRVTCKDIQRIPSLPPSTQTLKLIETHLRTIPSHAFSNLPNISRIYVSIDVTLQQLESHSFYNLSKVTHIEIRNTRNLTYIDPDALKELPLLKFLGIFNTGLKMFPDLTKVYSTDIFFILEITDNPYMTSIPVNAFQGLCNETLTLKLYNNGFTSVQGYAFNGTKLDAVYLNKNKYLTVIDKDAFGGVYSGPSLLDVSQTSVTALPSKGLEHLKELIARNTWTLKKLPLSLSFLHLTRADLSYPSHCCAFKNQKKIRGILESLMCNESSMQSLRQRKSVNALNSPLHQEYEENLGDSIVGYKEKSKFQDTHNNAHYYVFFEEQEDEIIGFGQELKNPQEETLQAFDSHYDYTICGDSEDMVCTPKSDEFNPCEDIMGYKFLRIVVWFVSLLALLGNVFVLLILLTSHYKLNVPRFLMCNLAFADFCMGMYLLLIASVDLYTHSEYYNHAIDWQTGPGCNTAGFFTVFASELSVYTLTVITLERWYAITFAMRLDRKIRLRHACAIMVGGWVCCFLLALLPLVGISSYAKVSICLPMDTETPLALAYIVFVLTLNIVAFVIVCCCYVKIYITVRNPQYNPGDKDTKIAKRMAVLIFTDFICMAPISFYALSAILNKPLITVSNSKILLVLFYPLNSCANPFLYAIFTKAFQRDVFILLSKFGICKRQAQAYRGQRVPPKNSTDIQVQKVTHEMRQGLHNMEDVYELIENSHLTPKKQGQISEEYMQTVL
Method in brief: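 Competitive HTRF detected cAMP in lysates of TSHR cells, read 30 minutes after antibody and d2 addition at room temperature. Before lysis, cells had 2 hours at 37 deg C with compound plus EC80 TSH, 4nM final.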
Potency means the concentration at half of the fitted maximal effect.

SMILES | Potency
CCCCN1C(=O)c2ccc(C(=O)Nc3ccc(C)c(S(=O)(=O)N(C)C)c3)cc2C1=O | 23.9 µM (active)
Cc1ccccc1C(=O)N1CCN(c2ccc(NC(=S)NC(=O)c3ccco3)cc2)CC1 | 21.3 µM (active)
O=[N+]([O-])c1ccc(N=Nc2c(Cl)cc(O)cc2Cl)cc1 | 1.51 µM (active)
COc1ccc(CCNC2=C(Cl)C(=O)N(CCc3ccc(OC)c(OC)c3)C2=O)cc1OC | 21.3 µM (active)
COC(CNC(=O)c1cn(C)c2ccc(S(=O)(=O)N3CCOCC3)cc2c1=O)OC | inactive
Cc1cc(C(=O)NC2CCCc3c2cnn3-c2ccc(C(C)(C)C)cc2)nn1C (stereo unspecified) | 30.1 µM (active)
CC1=CC(=O)C(C(C)C)=C/C1=N/OS(=O)(=O)c1ccccc1 | 8.49 µM (active)
COc1ccc(NS(=O)(=O)c2cn(C)cn2)cc1Cl | inactive
CN(C(=O)CN1C(=O)/C(=C/c2ccccc2Cl)SC1=S)C1CCS(=O)(=O)C1 (stereo unspecified) | inactive
Cc1ccc(C2(c3ccc(C)cc3)CC2C(=O)Nc2ccc([N+](=O)[O-])cc2O)cc1 (stereo unspecified) | 19 µM (active)
CN(C)c1nc(=S)nc(NCc2ccccc2)[nH]1 | inactive
Cc1cc(NC(=O)c2ccccc2)c(Cl)cc1N | inactive
O=C(/C=C/c1ccc(OCCCF)cc1)Nc1ccnc(-c2ccncc2)n1 | inactive
C=CCNC(=O)c1ccc(NC(=O)C2=CSCCO2)cc1 | inactive
N#C/C(=C\c1ccc(O)c([N+](=O)[O-])c1)c1nc2ccccc2s1 | 6.75 µM (active)
COc1cccc(OCC(O)CN2CC(C)CC(C)C2)c1 (stereo unspecified) | inactive

SMILES | Potency
CC1CC(C)CN(CCCNC(=O)CN2C(=O)COc3ccc(S(=O)(=O)N4CCOCC4)cc32)C1 (stereo unspecified) | inactive
COc1ccccc1N1CCN(c2nc(C)nc3c2oc2ccccc23)CC1 | 26.9 µM (active)
Cc1cccc(C)c1NC(=O)N1CCC(C(=O)c2ccc(F)cc2)CC1 | inactive
CSc1nc(N)nc(SCC(=O)Nc2ccc(Cl)cc2)c1C#N | 30.1 µM (active)
Cc1ccc(CCC(=O)NCc2ccccc2)o1 | inactive
CC(C)(C)OC(=O)N1CCC(CC2CC(c3cccc(Br)c3)=NO2)(C(=O)NCC2CCCCC2)CC1 (stereo unspecified) | inactive
O=C1c2cccnc2C(=O)N1Cc1ccc(S(=O)(=O)N2CCN(c3ccc(Cl)cc3)CC2)cc1 | inactive
CCN(CC)c1ccc(C(=O)OCC(=O)N2CCCC2)cc1 | inactive
COc1cc(C(C)=O)ccc1OCC(=O)Nc1ccc(C)c(S(=O)(=O)N2CCCCCC2)c1 | 19 µM (active)
COc1ccc(NC(=S)N(CCCN2CCOCC2)C(C)c2cc3cccc(OC)c3o2)cc1 (stereo unspecified) | inactive
O=C(c1ccco1)N1CCN(c2ncnc3c2nnn3Cc2ccccc2Cl)CC1 | 30.1 µM (active)
N#C/C(=N\Nc1ccc(S(=O)(=O)N2CCc3ccccc32)cc1)C(N)=S | 9.53 µM (active)
COc1ccc(F)cc1CN1CCN(C(=O)CCC(=O)Nc2nnc(CC(C)C)s2)CC1 | inactive
O=C(Nc1ccc(Cl)c(S(=O)(=O)N2CCOCC2)c1)c1ccc(OCC2CCCO2)cc1 (stereo unspecified) | 15.1 µM (active)
Cc1ccc(CNS(=O)(=O)c2ccc(CN3C(=O)c4cccnc4C3=O)s2)o1 | inactive
CN(C)c1ccc(N/C=C/C(=O)C(F)(F)F)cc1 | inactive
